Test results from article PMC4336329 (PLoS ONE, 2015).
In all, about 310,000 compounds went through this assay and about 14,000 (4.5%) showed an effect of 50% or more. Effects have a minus sign here. This is one part of a sample in which strong results are shown more often than they occur.

target: human ether-à-go-go-related gene (hERG) potassium channel (human, UniProt Q12809); assay: primary screen, population patch clamp on CHO cells stably expressing hERG; higher = less effect of the substance
Sequence (Q12809 whole entry, looked up): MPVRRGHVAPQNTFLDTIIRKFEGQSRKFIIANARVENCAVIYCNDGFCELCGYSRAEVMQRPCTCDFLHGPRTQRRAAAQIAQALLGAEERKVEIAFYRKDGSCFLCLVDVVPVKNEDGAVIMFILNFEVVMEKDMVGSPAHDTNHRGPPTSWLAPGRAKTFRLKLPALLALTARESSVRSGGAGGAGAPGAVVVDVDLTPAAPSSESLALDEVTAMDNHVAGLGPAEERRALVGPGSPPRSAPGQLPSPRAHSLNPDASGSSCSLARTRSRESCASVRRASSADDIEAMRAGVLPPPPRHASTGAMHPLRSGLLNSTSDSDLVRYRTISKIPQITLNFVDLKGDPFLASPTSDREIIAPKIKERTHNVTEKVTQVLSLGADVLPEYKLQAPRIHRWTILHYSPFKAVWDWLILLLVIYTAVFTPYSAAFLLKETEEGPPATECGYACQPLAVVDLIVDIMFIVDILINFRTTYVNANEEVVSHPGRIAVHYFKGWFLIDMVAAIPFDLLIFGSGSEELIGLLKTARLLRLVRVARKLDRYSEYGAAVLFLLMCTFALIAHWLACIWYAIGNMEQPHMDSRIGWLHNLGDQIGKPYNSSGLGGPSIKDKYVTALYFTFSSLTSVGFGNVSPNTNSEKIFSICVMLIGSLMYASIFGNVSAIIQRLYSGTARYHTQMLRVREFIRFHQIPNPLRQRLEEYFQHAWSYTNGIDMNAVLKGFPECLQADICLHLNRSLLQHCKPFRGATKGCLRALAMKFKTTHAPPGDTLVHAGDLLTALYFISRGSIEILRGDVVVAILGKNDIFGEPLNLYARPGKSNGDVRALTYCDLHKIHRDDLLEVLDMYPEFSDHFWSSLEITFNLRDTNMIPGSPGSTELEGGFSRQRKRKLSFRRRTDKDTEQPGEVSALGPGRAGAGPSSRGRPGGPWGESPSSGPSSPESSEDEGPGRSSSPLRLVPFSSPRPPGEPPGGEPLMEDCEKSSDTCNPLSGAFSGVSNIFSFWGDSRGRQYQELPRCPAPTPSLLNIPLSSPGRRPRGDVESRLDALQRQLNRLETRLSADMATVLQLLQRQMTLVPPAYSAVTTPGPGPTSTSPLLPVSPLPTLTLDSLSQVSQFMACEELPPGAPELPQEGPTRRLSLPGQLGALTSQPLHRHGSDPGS
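Further: peak tail current of the secondary pulse compared with the same well before compound.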

Row | Compound | hERG current change (%, negative = inhibition) at 10uM
1 | CCn1cc(C(=O)N2CCCC2)c(=O)c2cc(S(=O)(=O)N3CCC(C)CC3)ccc21 | 6.02%
2 | Nc1ccccc1-c1nnc(-c2ccc(-c3ccccc3)cc2)o1 | 10.1%
3 | COc1ccc(CN(C)C(C)C(=O)Nc2ccc(S(=O)(=O)N3CCCCC3)cc2)cc1F (stereo not drawn) | -19.7%
4 | Brc1ccc(-c2c[n+]3c(n2-c2ccccc2)SCC3)cc1.[Br-] | -49.4%
5 | CCCCCCCCCCOC(=O)Cn1c(COc2ccc(Cl)cc2)[n+](C)c2ccccc21.[Cl-] | -76.2%
6 | Cc1ccc(OCC(=O)N2CCN(c3ccc([N+](=O)[O-])c(N4CCOCC4)c3)CC2)cc1 | -71.4%
7 | COc1ccc(Cl)cc1NC(=S)NCc1ccccn1 | 9%
8 | COc1ccc(-c2nc(NC(=O)CCNC(=O)c3ccco3)sc2C)cc1 | -11.1%
9 | CCN(CC)C(=O)Cn1cnc2sc(C(=O)Nc3cc(OC)c(OC)c(OC)c3)c(C)c2c1=O | 14.5%
10 | Cc1ccc(CN(C)C(=O)c2ccc3c(c2)NC(=O)CS3)o1 | -17.2%
11 | O=C(/C=C/c1ccc(Cl)cc1Cl)N1CCN(c2ccccc2[N+](=O)[O-])CC1 | -72.7%
12 | O=C(COc1cccc2c1CCN(Cc1ccccc1)C2=O)N1CCCCC1 | -15%
13 | COC(=O)c1c(NC(=O)C(C)(C)C)sc2c1CCN(Cc1ccccc1)C2.Cl | -34.7%
14 | OCc1nc2ccccc2n1Cc1ccc(Cl)cc1 | 8.87%
15 | COc1ccc(Nc2nnc(Cc3ccccc3)c(=O)[nH]2)c(OC)c1 | 3.85%
16 | O=C(CNc1cccc([N+](=O)[O-])c1)N/N=C/c1ccc([N+](=O)[O-])o1 | -36%
17 | O=C(Nc1nccs1)c1ccccn1 | -3.04%
18 | O=C(c1cc(-c2ccc(Cl)cc2)n(-c2ccc(Cl)cc2Cl)n1)N1CCOCC1 | -79.6%
19 | Cc1cc(C)n(-c2ccc(C(=O)Nc3cccc([N+](=O)[O-])c3)cc2)n1 | 40.2%
20 | NC(=O)c1ccc(N=Cc2ccc([N+](=O)[O-])s2)cc1 | 8.6%
21 | COc1ccc(CCNC(=O)COC(=O)/C=C/c2ccc(OC)c(OC)c2)cc1 | -16%
22 | COc1cc(/C=C2\SC(=O)NC2=O)ccc1Oc1ccc([N+](=O)[O-])cc1[N+](=O)[O-] | 20.2%
23 | COc1cc(NC(=O)COc2ccc(Br)cc2)ccc1NC(=O)C(C)C | 4.1%
24 | CCCCN(CCCC)CCNC(=O)c1cn(C)c2ccc(S(=O)(=O)N(C)C3CCCCC3)cc2c1=O | -76.7%
25 | O=C(CCn1c(=O)c2cccn2c2ccc(F)cc21)NCc1cccc(F)c1 | 23.4%
26 | O=c1cc(N2CCN(Cc3ccccc3)CC2)[nH]c(=O)n1-c1ccc(Br)cc1 | -10.7%
27 | CC1CCC(CN2CCN=C2Nc2ccccc2)CC1 (stereo not drawn) | -14.7%

Row | Compound | hERG current change (%, negative = inhibition) at 10uM
28 | COC(=O)C1CCN(C(=O)COc2ccc(N(C)S(=O)(=O)c3ccc(C)cc3)cc2)CC1 | -33.8%
29 | O=C(O)c1cnc(-c2ccccc2)nc1Sc1cccc(Cl)c1 | 26.7%
30 | CC(C)(C)C(=O)NCCc1nc2ccccc2n1CC(=O)c1ccc(Cl)cc1 | -33.2%
31 | CN(C)CCCNC(=O)c1cc(C(=O)c2ccccc2)c[nH]1 | 10.5%
32 | CCOC(=O)C1CCN(C(=O)c2sc3nc(-c4ccc(F)cc4)cn3c2C)CC1 | -60.5%
33 | C#CCOCCOCCOCCNc1nc(N2CCN(C(=O)[C@H]([C@@H](C)CC)n3cc([C@@H](N)Cc4ccc(O)cc4)nn3)CC2)nc(N2CCN(C(=O)[C@H]([C@@H](C)CC)n3cc([C@@H](N)CC(C)C)nn3)CC2)n1.Cl | 0.378%
34 | COc1ccc(C(O)P(=O)(OC2CCCCC2)c2ccc(N(C)C)cc2)cc1OC (stereo not drawn) | -7.44%
35 | CCOc1cc(/C=C/c2cccc[n+]2C)ccc1O.[I-] | 24.7%
36 | Cc1nnc(N2CCC(C(=O)NC3CCC(C)CC3)CC2)c2nn(-c3ccc(Cl)cc3)c(C)c12 (stereo not drawn) | 18.8%
37 | O=C1NC(Cc2c[nH]c3ccccc23)C(=O)N1c1ccc(F)cc1 (stereo not drawn) | 12.4%
38 | O=C(CNC(=O)c1ccc(S(=O)(=O)N2CCCC2)cc1)N/N=C/c1ccc(Cl)cc1Cl | -3.34%
39 | COc1ccc(/C=N/NC(=O)CC(=O)NCc2cccnc2)c(OC)c1 | 4.71%
40 | CC(C)(C)n1cnc2cc(NCc3ccccc3O)ccc21 | -10.1%
41 | C/C(=N\NC(=S)Nc1ccc(F)cc1)C1CC1 | -26.7%
42 | O=C(O)C(=O)O.c1ccc(COc2ccc(OCCCN3CCCCC3)cc2)cc1 | -78.3%
43 | CCOC(=O)C1CCN(C(=O)CSc2ccccc2)CC1 | -20.3%
44 | O=C(Cn1c(NCCO)nc2ccccc21)N1CCN(Cc2ccccc2)CC1 | -9.47%
45 | CCC(=O)Oc1ccc(C/C(=N\O)c2ccc(O)cc2O)o1 | -8.07%
46 | O=c1[nH]c(=O)n(CCC2=CCCCC2)c(O)c1/C=N/Nc1ccccc1 | 14.8%
47 | O=C(CN1CCCCC1)NCC(=O)Nc1ccc(Br)cc1C(=O)c1ccccc1 | -79.1%
48 | CCOc1ccc(N(CC(=O)Nc2ccccc2C(=O)N2CCCC2)S(C)(=O)=O)cc1 | 2.43%
49 | CCOc1ccc(CN(C)CC(=O)NNC(=O)c2ccc(Cl)cc2)cc1OC | -60.3%
50 | CC(C)C(=O)N1CCN(c2ccc(NC(=O)c3cccs3)cc2Cl)CC1 | -14.7%
51 | COC(=O)C(NC(=O)c1ccc(Cl)cc1)(Nc1nc(C)cs1)C(F)(F)F (stereo not drawn) | -8.63%
52 | Cn1c(CN2CCN(c3ccc(Cl)cc3)CC2)nc2ccccc21 | -14.3%
53 | COCCN(Cc1ccccc1)C(=S)Nc1ccc(OC(F)F)cc1 | -69.8%
54 | O=C(N/N=C/c1ccncc1)c1ccc(COc2cccc3cccnc23)cc1 | -45.6%
